Molecules are shown by their SMILES. Screen size: about 310,000 compounds; about 1,300 (0.42%) were called active. This is one part of a sample in which actives are shown more often than they occur.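 The calls were made as follows: active = B-score of calcium response area above 5 SD of library B-scores, with initial fluorescence ratio within 5 SD of library; inactive = the rest.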

Sequence of Short transient receptor potential channel 4 (Mus musculus) (Q9QUQ5 whole entry, looked up): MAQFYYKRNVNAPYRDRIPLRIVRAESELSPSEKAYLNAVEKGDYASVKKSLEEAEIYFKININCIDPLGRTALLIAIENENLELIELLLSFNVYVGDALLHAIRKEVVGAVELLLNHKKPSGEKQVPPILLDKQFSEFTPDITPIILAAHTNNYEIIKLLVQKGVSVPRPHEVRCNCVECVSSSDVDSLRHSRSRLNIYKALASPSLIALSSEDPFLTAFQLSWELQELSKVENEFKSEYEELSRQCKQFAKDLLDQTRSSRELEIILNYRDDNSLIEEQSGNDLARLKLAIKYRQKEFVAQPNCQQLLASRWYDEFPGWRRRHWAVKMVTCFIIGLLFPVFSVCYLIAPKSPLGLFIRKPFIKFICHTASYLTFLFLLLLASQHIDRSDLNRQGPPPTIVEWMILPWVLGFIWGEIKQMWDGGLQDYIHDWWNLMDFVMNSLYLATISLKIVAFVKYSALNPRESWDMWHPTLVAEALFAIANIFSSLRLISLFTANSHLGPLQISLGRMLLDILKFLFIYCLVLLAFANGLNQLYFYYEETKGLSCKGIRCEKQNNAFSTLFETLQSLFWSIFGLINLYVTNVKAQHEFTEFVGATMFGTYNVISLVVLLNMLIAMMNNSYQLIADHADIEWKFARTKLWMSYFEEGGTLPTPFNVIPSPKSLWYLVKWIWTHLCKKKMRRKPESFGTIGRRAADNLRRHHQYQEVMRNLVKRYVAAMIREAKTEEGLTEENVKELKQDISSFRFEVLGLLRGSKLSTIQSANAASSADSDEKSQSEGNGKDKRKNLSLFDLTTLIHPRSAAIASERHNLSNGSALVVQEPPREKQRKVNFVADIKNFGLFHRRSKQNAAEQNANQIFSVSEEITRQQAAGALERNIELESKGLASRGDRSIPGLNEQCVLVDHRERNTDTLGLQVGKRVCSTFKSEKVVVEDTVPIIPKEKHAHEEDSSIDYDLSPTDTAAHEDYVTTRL

The test has as its target Short transient receptor potential channel 4 (Mus musculus) (UniProt Q9QUQ5). The test can be described thus: TRPC4 channel potentiators under submaximal DAMGO – cell-based, mouse TRPC4beta, HEK293 mu-opioid, Fluo-4 calcium, primary screen (AID 2227).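 As to B-score: B-score of integrated fluorescence ratio over time as area under calcium response.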 As to conditions: DAMGO EC20, Fluo-4 Ca2+ flux, at 10 µM; hits give high values. In general terms: A change in cytosolic calcium serves as a functional read-out for many receptors and channels.
Regarding `Cc1ccc(-c2nnn(CC(=O)N(CCO)C(C(=O)NC(C)(C)C)c3ccncc3)n2)cc1` (centres undefined), the B-score was 10 (active).
Then `COc1ccc(S(=O)(=O)NC(C)c2ccccc2)cc1C(=O)N1CCCCC1` (centres undefined), with “inactive”.
Then `CCn1c(O)c(N=NC(=O)c2cccc(S(=O)(=O)N3CCCCC3)c2)c2ccccc21`, with 15 (active); and `Clc1cccc(Cl)c1OCCOCCNCc1ccccc1`, with “inactive”; and `Cc1cccc(N2CCN(C(=O)c3cnn4c(C(F)F)cc(-c5ccccc5)nc34)CC2)c1C`, with “inactive”.
Consider `Cc1cccc(C)c1NC(=O)C1(N(C(=O)c2ccccn2)c2ccc(O)cc2)CCCCC1`, for which the B-score result was “inactive”.
Then `C=CCc1cccc2cc(C(=O)OCC)c(=O)oc12`, with “inactive”; and `CCN1/C(=C\c2ccc3ccccc3[n+]2CC)Sc2cc(C)ccc21`, with 13 (active); and `CCc1nc2oc3ccccc3c(=O)c2c(=O)n1Cc1ccc(OC)cc1`, with “inactive”.
Then `CCCC(C)c1nnc(NC(=O)C2CC(=O)N(c3ccc(OCC)cc3)C2)s1` (centres undefined), with “inactive”; and `CCOC12CC(C)(C)CC(C)(CC3=C1C(=O)CC(C)(C)C3)C2` (centres undefined), with “inactive”.
Then `CN(C)CCNc1ccc(-c2n[nH]c(=O)c3ccccc23)cc1[N+](=O)[O-]`, with “inactive”; and `O=C(NCc1ccccc1)c1ccc(S(=O)(=O)Nc2cccc(C(F)(F)F)c2)cc1`, with 17 (active).
On to `C=CCNC(=O)CC12CC3CC(C1)CC(CC(=O)NCC=C)(C3)C2`, for which the B-score entry was “inactive”.
Regarding `Cc1ccccc1C(CC(=O)c1cccs1)C(C#N)C#N` (centres undefined), the B-score entry was “inactive”.
The entry for `O=C1CSC(c2ccc(Cl)cc2)N1` (centres undefined) is “inactive”.
On to `COc1nnc(-c2ccc(C)c(S(=O)(=O)N(C)C)c2)c2ccccc12`, for which the B-score entry was “inactive”.
The entry for `CC(NC(=O)COc1ccc(-c2ccccc2)cc1)C1CCCO1` (centres undefined) is “inactive”; for `COc1cc2c(C(=O)N3CCN(C)CC3)c(CSc3ccccc3)n(C)c2cc1Br` it is 18 (active); for `C#CCCCc1nc2ccccc2c(=O)n1N` it is “inactive”.
On to `O=C(COc1ccc(Cl)cc1)Nc1ccc2c(c1)OCO2`, for which the B-score entry is “inactive”.
Then `O=C1c2ccccc2C(=O)c2c1cccc2N1CCN(C/C=C/c2ccccc2)CC1`, with “inactive”.
The entry for `Cc1ccc(CN2CCN(c3ncccn3)CC2)c(C)c1` is “inactive”.
For the compound `O=S(=O)(NCCc1ccccc1)c1ccccc1`, the B-score result was “inactive”.
Then `CCc1c(C)nc2c(-c3ccccc3)c(C)nn2c1Nc1ccc(NC(C)=O)cc1`, with 27 (active); and `O=C(/C=C/c1ccc(OCc2c(F)cccc2Cl)cc1)N1CCOCC1`, with “inactive”.
The entry for `O=c1c2ccccc2oc2nc3n(c(=O)c12)CCCS3` is “inactive”.
For the compound `Cc1cccn2c(=O)c(/C=C(\C#N)S(=O)(=O)c3ccc(Cl)cc3)c(N3CCC(C(N)=O)CC3)nc12`, the B-score entry is “inactive”.
In the case of `Cc1ccc(C(=O)NCCc2nnc(SCC(=O)Nc3cccc(C(=O)O)c3)n2C)cc1`, the B-score result was “inactive”.
Then `C=CCSc1nnc(N2C(=O)C(O)=C(C(=O)c3ccco3)C2c2ccc(F)cc2)s1` (centres undefined), with “inactive”; and `CC(NC(=O)COc1cccnc1[N+](=O)[O-])c1ccc(Cl)cc1Cl` (centres undefined), with “inactive”.
Then `O=c1c(-c2ccccc2Cl)c[nH]n1-c1ccccc1`, with “inactive”; and `CCC(=O)/C(=C(/O)c1ccccc1)c1nc2ccccc2[nH]1`, with “inactive”.
Then `Cc1ccc(CN2CCN(/N=C/c3cccnc3)CC2)c(C)c1`, with 12 (active); and `O=S(=O)(NCCCc1ccccc1)c1ccc(Br)cc1`, with “inactive”; and `COC(=O)c1c(CCl)noc1C(=O)NC(C)C`, with “inactive”.
`CC1=C(C(=O)OCC2CCCCC2)C(c2ccc(F)cc2)NC(=O)N1` (centres undefined): the B-score entry is “inactive”.
Then `N#Cc1cccc(OC(=O)c2ccc3c(=O)n4c(nc3c2)CCC4)c1`, with “inactive”; and `O=C(CSc1ccc(-c2ccc(Br)cc2)nn1)NCC1CCCO1` (centres undefined), with “inactive”; and `NC(=O)CSc1nnc(NC(=O)c2ccc3ccccc3c2)s1`, with “inactive”.
Then `CCN(CC)CCNc1ccc(Cl)cc1[N+](=O)[O-]`, with 20 (active); and `N=c1c2c3c(sc2ncn1N)CCCC3`, with “inactive”.
The entry for `CC(OC(=O)CCCc1c[nH]c2ccccc12)C(=O)Nc1ccc(S(N)(=O)=O)cc1` (centres undefined) is “inactive”; for `O=C(c1ccc(F)cc1)c1c[nH]c(C(=O)NCc2cccnc2)c1` it is “inactive”.
In the case of `CCCCOc1ccc(CSC(=N)N)cc1[N+](=O)[O-]`, the B-score was 21 (active).
Then `CCc1c(C)nc(N)n2c(SCC(=O)NC3CCCCC3)nnc12`, with “inactive”.
The entry for `CCn1c2ccccc2c2cc(NC(=O)COC(=O)c3cc(S(=O)(=O)N4CCCCC4)ccc3Cl)ccc21` is “inactive”.
The entry for `C/C(=N\N1CCN(Cc2ccc(C)cc2)CC1)c1ccco1` is “inactive”; for `C/C(=N\NC(=O)c1cc(-c2ccc(O)cc2)nc2ccccc12)c1cccnc1` it is “inactive”.
Consider `Cc1cc2cc3c(N)[nH]nc3nc2cc1C`, for which the B-score is 11 (active).
`CC(=O)Nc1ccc(N2CCOCC2)c(C(=O)Nc2cccc(C)c2)c1`: the B-score entry is “inactive”.
Then `Cc1cc(C(=O)Nc2ccccc2N2CCOCC2)c2ccccc2n1`, with “inactive”; and `O=C(Nc1cccc(Cl)c1N1CCOCC1)c1cccnc1`, with “inactive”.
Then `C=CCc1cc(C)ccc1OCCCn1ccnc1`, with “inactive”.
The figure for `O=C(Nc1nnc(SCc2ccccc2Cl)s1)c1cccc([N+](=O)[O-])c1` is 12 (active).
With `CC(C)c1nc(CNC(=O)CC2C(=O)NCCN2Cc2cccc(F)c2F)cs1` (centres undefined), the B-score result was “inactive”.
Turning to `C=CCN(Cc1nc(-c2cc(OC)c3c(c2)OCO3)oc1C)C1CCS(=O)(=O)C1` (centres undefined), the B-score entry is “inactive”.
Regarding `COCCCNC(=O)/C(C#N)=C/c1c(N2CCCCCC2)nc2ccccn2c1=O`, the B-score result is “inactive”.
Then `CN(N)c1nc(N2CCCC2)nc(N2CCCC2)n1`, with “inactive”; and `CC(C)CC(COCc1ccc(Cl)cc1)N1CCN(C(=O)c2ccc(C(F)(F)F)cc2)CCC1=O` (centres undefined), with “inactive”; and `CS/C(=C\C(=O)c1ccco1)Nc1ccccc1Cl`, with “inactive”.
Then `COCCN(CCOC)S(=O)(=O)c1ccc(/C(O)=C(\C#N)c2nc3ccccc3[nH]2)cc1`, with 11 (active); and `Cc1cccc(NC(=O)c2cccc(S(=O)(=O)N3CCCC3)c2)n1`, with “inactive”.
The entry for `CCn1cc(CN2CCN(CC(C)(C)C)C(CCO)C2)c2ccccc21` (centres undefined) is “inactive”.
Consider `COc1cc(Cl)c(S(=O)(=O)N2CCN(Cc3ccc4c(c3)OCO4)CC2)cc1Cl`, for which the B-score was 37 (active).
The entry for `CC(=N\NC(=O)c1cc(Br)ccc1O)/C(=N/O)C(=O)Nc1ccccc1` is “inactive”.
Regarding `O=C(CN1CCN(c2ncc(C(F)(F)F)cc2Cl)CC1)Nc1ccc2c(c1)OCO2`, the B-score is 10 (active).
For `Oc1c(Br)cccc1/C=N/Nc1c(F)c(F)c(F)c(F)c1F`, the B-score was 11 (active).
Consider `Cc1ccccc1CC1(CO)CCCN(Cc2ccc3c(c2)OCCO3)C1` (centres undefined), for which the B-score entry was “inactive”.

The record behind these values is PubChem BioAssay AID2227 (Johns Hopkins Ion Channel Center, 2009).
